Test results published in PubChem BioAssay (NCATS).
Inconclusive results are not listed. Entries that show only a call come without a potency. Activity calls are given as the source filed them. Calls follow the shape of the dose curve; as a rule, active = well fitted curve in the direction sought with a large enough effect; inconclusive = small, poorly fitted or top-dose-only effect, or another doubt; inactive = no such curve, though single readings can be large; an effect the other way counts as inactive or inconclusive.

Columns and labels:
[1] = biological target: ATP-dependent 6-phosphofructokinase (Trypanosoma brucei brucei) (UniProt O15648); test: qHTS Assay to Find Inhibitors of T. brucei phosphofructokinase: hit validation (AID 492961);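 also: luminescence reports ADP formed as PFK phosphorylates fructose-6-phosphate with ATP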; conditions: T. brucei PFK, ADP-Glo luminescence; series mostly up to 51.4 µM
Chain of ATP-dependent 6-phosphofructokinase (Trypanosoma brucei brucei) (O15648 whole entry, looked up): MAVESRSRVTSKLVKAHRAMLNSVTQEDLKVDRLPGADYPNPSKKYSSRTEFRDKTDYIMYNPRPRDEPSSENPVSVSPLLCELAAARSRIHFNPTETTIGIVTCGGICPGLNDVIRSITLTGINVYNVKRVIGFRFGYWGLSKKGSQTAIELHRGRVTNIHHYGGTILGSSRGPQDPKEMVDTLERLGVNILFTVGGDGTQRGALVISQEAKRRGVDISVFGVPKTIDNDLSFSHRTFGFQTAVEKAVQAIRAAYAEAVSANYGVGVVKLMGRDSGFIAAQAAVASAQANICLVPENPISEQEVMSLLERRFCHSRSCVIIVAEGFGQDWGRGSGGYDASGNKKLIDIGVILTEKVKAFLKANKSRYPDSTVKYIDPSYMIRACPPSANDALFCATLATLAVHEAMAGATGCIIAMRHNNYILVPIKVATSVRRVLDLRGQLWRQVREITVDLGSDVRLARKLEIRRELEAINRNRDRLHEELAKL
Summary of the method: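 Compounds titrated; %activity normalized to 0x and 1x enzyme controls, curve-fitted. Readout: ADP-Glo luminescence after 45 min room-temperature reaction of 1.25 nM PFK, 0.1 mM ATP, 0.5 mM F6P, pH 8.0.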

[2] = biological target: Ubiquitin carboxyl-terminal hydrolase 1 (Homo sapiens) (UniProt O94782); test: Inhibitors of USP1/UAF1: Pilot qHTS (AID 504865); conditions: purified USP1/UAF1, Ub-rhodamine cleavage fluorescence; series mostly up to 114 µM; also: nearly all actives have a fitted effect of over 35% in size; also: potency is read from the fitted curve at half-maximal effect
Chain of Ubiquitin carboxyl-terminal hydrolase 1 (Homo sapiens) (O94782 whole entry, looked up): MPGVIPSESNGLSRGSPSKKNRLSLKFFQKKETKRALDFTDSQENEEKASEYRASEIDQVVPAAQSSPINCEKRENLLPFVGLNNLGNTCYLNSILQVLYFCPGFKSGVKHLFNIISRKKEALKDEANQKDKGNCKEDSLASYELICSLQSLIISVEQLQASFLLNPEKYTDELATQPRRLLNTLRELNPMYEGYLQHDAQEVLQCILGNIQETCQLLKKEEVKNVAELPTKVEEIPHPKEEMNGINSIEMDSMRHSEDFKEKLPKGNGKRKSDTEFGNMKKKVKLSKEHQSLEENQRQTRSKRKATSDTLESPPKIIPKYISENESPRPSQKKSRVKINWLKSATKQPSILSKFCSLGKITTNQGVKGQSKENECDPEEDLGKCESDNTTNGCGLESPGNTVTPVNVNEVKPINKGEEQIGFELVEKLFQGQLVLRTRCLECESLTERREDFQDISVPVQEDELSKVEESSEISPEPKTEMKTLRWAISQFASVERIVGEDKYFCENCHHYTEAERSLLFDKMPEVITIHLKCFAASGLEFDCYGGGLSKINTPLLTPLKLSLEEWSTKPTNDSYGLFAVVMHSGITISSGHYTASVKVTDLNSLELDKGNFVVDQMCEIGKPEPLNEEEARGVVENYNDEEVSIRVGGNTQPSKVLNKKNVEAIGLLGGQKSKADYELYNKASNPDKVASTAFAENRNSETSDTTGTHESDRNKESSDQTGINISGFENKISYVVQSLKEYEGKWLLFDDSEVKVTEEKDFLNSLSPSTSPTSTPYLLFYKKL
Summary of the method: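 USP1/UAF1 complex (1nM) preincubated with compound 15 min at room temperature, then Ub-Rho substrate (150nM final) added. Fluorescence read kinetically at 480/540 nm, 6 reads every 60 seconds. Buffer: 50mM HEPES pH 7.8, 0.5mM EDTA, 0.1 mg/ml BSA, 1mM TCEP, 0.01% Tween-20.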

| Compound | Potency [1] | Potency [2] |
| --- | --- | --- |
| C[C@]12CCC(=O)C[C@@H]1CC[C@@H]1[C@@H]2CC[C@]2(C)C=CC[C@@H]12 | inactive | inactive |
| CO/N=C(\C(=O)N[C@@H]1C(=O)N2C(C(=O)[O-])=C(C[n+]3cccc4c3CCC4)CS[C@H]12)c1csc(N)n1 | inactive | inactive |
| CC(CC=O)CCCC(C)(C)O (stereo not given) | inactive | inactive |
| Cc1ccc(S(=O)(=O)O)cc1C | inactive | inactive |
| CCN(CC)C(=O)c1cccnc1 | inactive | inactive |
| OCC1(CO)COC(C(Cl)(Cl)Cl)OC1 | inactive | inactive |
| Nc1nccs1 | inactive | inactive |
| CN(C)C=Nc1c(I)cc(I)c(CCC(=O)O)c1I | inactive | inactive |
| Cc1cc(C(=O)NCCc2ccc(S(=O)(=O)NC(=O)NN3CCCCCC3)cc2)no1 | inactive | inactive |
| O=C(CCCN1CCN2CCCC2C1)c1ccc(F)cc1 (stereo not given) | inactive | inactive |
| O=C(O)/C=C/c1ccccc1 | inactive | inactive |
| C[C@H](O)CN(C)C | inactive | inactive |
| O=C1CCC(=O)N1CO | inactive | inactive |
| O=C1c2ccccc2C(=O)C1c1ccc(F)cc1 | inactive | inactive |
| CCC(O)c1ccccc1 (stereo not given) | inactive | inactive |
| CS(=O)(=O)c1ccc([C@@H](O)[C@@H](COC(=O)CN)NC(=O)C(Cl)Cl)cc1 | inactive | inactive |
| CCN(CC)CCOc1ccc2nc(N(C)C)sc2c1 | inactive | inactive |
| CC[C@H]1OC(=O)[C@H](C)[C@@H](O[C@H]2C[C@@](C)(OC)[C@@H](O)[C@H](C)O2)[C@H](C)[C@@H](O[C@@H]2O[C@H](C)C[C@H](N(C)C)[C@H]2O)[C@](C)(O)C[C@@H](C)CN(C)[C@H](C)[C@@H](O)[C@]1(C)O | inactive | inactive |
| FC(F)(F)C(F)(F)C(F)(F)C(F)(F)C(F)(F)F | inactive | inactive |
| CC1=C(/C=C/C(C)=C/C=C/C(C)=C/C(=O)Oc2c(C)c(C)c3c(c2C)CC[C@@](C)(CCC[C@H](C)CCC[C@H](C)CCCC(C)C)O3)C(C)(C)CCC1 | inactive | inactive |
| NCC(O)CC(=O)O (stereo not given) | inactive | inactive |
| CN[C@@H]1[C@H](O[C@H]2[C@H](O[C@H]3[C@H](O)[C@@H](O)[C@H](N=C(N)N)[C@@H](O)[C@@H]3N=C(N)N)O[C@@H](C)[C@]2(O)C=O)O[C@@H](CO)[C@H](O)[C@H]1O | inactive | inactive |
| CO[C@H]1C[C@@H]2CC[C@@H](C)[C@@](O)(O2)C(=O)C(=O)N2CCCC[C@H]2C(=O)O[C@H]([C@H](C)C[C@@H]2CC[C@@H](OC(=O)C(C)(CO)CO)[C@H](OC)C2)CC(=O)[C@H](C)/C=C(\C)[C@@H](O)[C@@H](OC)C(=O)[C@H](C)C[C@H](C)/C=C/C=C/C=C/1C | inactive | inactive |

| Compound | Potency [1] | Potency [2] |
| --- | --- | --- |
| COC(=O)CC[C@H](N)C(=O)O | inactive | inactive |
| CC(CNC(=O)c1cccnc1)NC(=O)c1cccnc1 (stereo not given) | inactive | inactive |
| C[C@H](CCCC(C)(C)O)[C@H]1CC[C@H]2[C@@H]3CC=C4C[C@@H](O)CC[C@]4(C)[C@H]3CC[C@]12C | inactive | inactive |
| O=C(OC1C[C@@H]2CC3C[C@H](C1)N2CC3=O)c1c[nH]c2ccccc12 (stereo not given in full) | inactive | inactive |
| c1ccc2ccccc2c1 | inactive | inactive |
| CCCC(CCC)C(=O)OC1C[C@H]2CC[C@@H](C1)[N+]2(C)C (stereo not given in full) | inactive | inactive |
| CC(=O)Oc1cc(C(F)(F)F)ccc1C(=O)O | inactive | inactive |
| CN(C)CCC=C1c2ccccc2C(C)(C)c2ccccc21 | inactive | 56.2 µM (active) |
| CSCCC(N)C(=O)O (stereo not given) | inactive | inactive |
| CC(=O)[C@H]1CC[C@H]2[C@@H]3C=CC4=CC(=O)CC[C@@]4(C)[C@H]3CC[C@]12C | inactive | inactive |
| NC(=S)NS(=O)(=O)c1ccc(N)cc1 | inactive | inactive |
| CC1CC(O)CC(C)(C)C1 (stereo not given) | inactive | inactive |
| Cn1c(O)c(N=NC(N)=S)c2ccccc21 | inactive | inactive |
| Cc1ncc(COP(=O)(O)O)c(CN)c1O | inactive | inactive |
| NCCO/C=C/[C@H](N)C(=O)O | inactive | inactive |
| COc1cc2c(cc1OC)[C@@H](Cc1cc(OC)c(OC)c(OC)c1)[N+](C)(CCCOC(=O)CC/C=C/CCC(=O)OCCC[N+]1(C)CCc3cc(OC)c(OC)cc3[C@H]1Cc1cc(OC)c(OC)c(OC)c1)CC2 (stereo not given in full) | inactive | inactive |
| CC(CCc1ccc(O)cc1)NCC(O)c1ccc(O)cc1 (stereo not given) | inactive | inactive |
| NC(=O)C1c2ccccc2CCc2ccccc21 | inactive | inactive |
| OCCOCCOCCO | inactive | inactive |
| OC[C@H]1O[C@@H]2O[C@H]3[C@H](O)[C@@H](O)[C@@H](O[C@H]4[C@H](O)[C@@H](O)[C@@H](O[C@H]5[C@H](O)[C@@H](O)[C@@H](O[C@H]6[C@H](O)[C@@H](O)[C@@H](O[C@H]7[C@H](O)[C@@H](O)[C@@H](O[C@H]1[C@H](O)[C@H]2O)O[C@@H]7CO)O[C@@H]6CO)O[C@@H]5CO)O[C@@H]4CO)O[C@@H]3CO | inactive | inactive |
| CCCCCCCCCCCCCC(=O)OCC(COP(=O)([O-])OCC[N+](C)(C)C)OC(=O)CCCCCCCCCCCCC (stereo not given) | inactive | inactive |
| OB(O)O | inactive | inactive |
| CCc1ncnc2cc(OC)c(OC)cc12 | inactive | inactive |

| Compound | Potency [1] | Potency [2] |
| --- | --- | --- |
| O=C1c2ccccc2CN2C(=O)c3ccccc3CN12 | inactive | inactive |
| O=C(Nc1ccc(O)cc1)c1ccccc1O | inactive | inactive |
| COC(=O)CCC[N+](C)(C)C | inactive | inactive |
| Cc1cccc(C)c1NC(=O)NC1=CCCN1C | inactive | inactive |
| CCSc1ccc2c(c1)N(CCCN1CCN(C)CC1)c1ccccc1S2 | inactive | inactive |
| COC(=O)c1ccccc1O | inactive | inactive |
| CNC(=O)c1c(I)c(C(=O)NCC(=O)Nc2c(I)c(C(=O)O)c(I)c(C(=O)NCCO)c2I)c(I)c(N(C)C(C)=O)c1I | inactive | inactive |
| O=C(O)/C=C/C(=O)Nc1ccc(S(=O)(=O)Nc2nccs2)cc1 | inactive | inactive |
| CCOC(=O)Cc1ccc(-c2ccccc2)cc1 | inactive | inactive |
| CCOc1ccc(NC(=S)Nc2ccc(OCC)cc2)cc1 | inactive | inactive |
| CCC(C)[C@@H](N)C(=O)O (stereo not given in full) | inactive | inactive |
| CC1CCCCN1CCCOC(=O)c1ccccc1 (stereo not given) | inactive | inactive |
| O=C(O)CCC/C=C\C[C@@H]1[C@@H](/C=C/[C@@H](O)COc2cccc(C(F)(F)F)c2)[C@H](O)C[C@@H]1O | inactive | inactive |
| CCc1ccc(S(=O)(=O)O)cc1 | inactive | inactive |
| CC(C)(Oc1ccc(C2CCCc3ccccc32)cc1)C(=O)O (stereo not given) | inactive | inactive |
| OCc1ccccc1 | inactive | inactive |
| CCOC(C)OCC | inactive | inactive |
| CC(=O)[O][Al][O]C(C)=O | inactive | inactive |
| C[Si](C)(C)O[Si](C)(C)C | inactive | inactive |
| C/C=C/C=C/C(=O)O | inactive | inactive |
| O=C(O)[C@H]1C(=CCO)O[C@H]2CC(=O)N12 | inactive | inactive |
| CN=C1C=CC(=C(c2ccc(N(C)C)cc2)c2ccc(N(C)C)cc2)C=C1 | inactive | 20 µM (active) |
| CC(C)(CO)[C@@H](O)C(=O)NCCC(=O)NCCSSCCNC(=O)CCNC(=O)[C@H](O)C(C)(C)CO | inactive | inactive |

| Compound | Potency [1] | Potency [2] |
| --- | --- | --- |
| C=C(C)C1CC=C(C)CC1 (stereo not given) | inactive | inactive |
| CC(C)(COP(=O)(O)OP(=O)(O)OC[C@H]1O[C@@H](n2cnc3c(N)ncnc32)[C@H](O)[C@@H]1OP(=O)(O)O)C(O)C(=O)NCCC(=O)NCCS (stereo not given in full) | inactive | inactive |
| COC(=O)C(CN)c1c[nH]c2ccc(OC)cc12 (stereo not given) | inactive | inactive |
| CC1(O)CCC(C(C)(C)O)CC1 (stereo not given) | inactive | inactive |
| O=P(O)(O)O | inactive | inactive |
| CN1c2c(nc(N)[nH]c2=O)NCC1CNc1ccc(C(=O)NC(CCC(=O)O)C(=O)O)cc1 (stereo not given) | inactive | inactive |
| FC(F)OC(Cl)C(F)(F)F (stereo not given) | inactive | inactive |
| Cc1ncc(C[n+]2csc(CCOP(=O)(O)OP(=O)(O)O)c2C)c(N)n1 | inactive | inactive |
| N=C(N)c1ccc(/C=C/c2ccc(C(=N)N)cc2O)cc1 | inactive | inactive |
| C/C(=C\C(=O)OCCCCCCCCC(=O)O)C[C@@H]1OC[C@H](C[C@@H]2O[C@H]2[C@@H](C)[C@H](C)O)[C@@H](O)[C@H]1O | inactive | inactive |
| O=C(/C=C/c1cccc(F)c1)NC1CC1 | inactive | inactive |
| CN(C)C(=O)CCSC(SCCC(=O)O)c1cccc(/C=C/c2ccc3ccc(Cl)cc3n2)c1 (stereo not given) | inactive | 50.1 µM (active) |
| CCCc1nc(C(C)(C)O)c(C(=O)OCc2oc(=O)oc2C)n1Cc1ccc(-c2ccccc2-c2nn[nH]n2)cc1 | inactive | inactive |
| CC(C)(C)CC(C)(C)c1ccc(OCCO)cc1 | inactive | inactive |
| CCCCCCCCCCCCOCCCN | inactive | inactive |
| O=C1N=C2SCCN2C(=O)C1Cc1ccc(Cl)cc1 (stereo not given) | inactive | inactive |
| Cc1cccc(Nc2ncccc2C(=O)O)c1C | inactive | inactive |
| O=C1CCC(c2ccccc2)(C2CCN(Cc3ccccc3)CC2)C(=O)N1 (stereo not given) | inactive | inactive |
| Nc1ncnc2c1ncn2[C@H]1CC[C@@H](CO)O1 | inactive | inactive |
| c1ccc2c(c1)Sc1ccccc1N2CCN1CCCC1 | inactive | inactive |
| CC[C@H]1OC(=O)[C@H](C)[C@@H](O[C@H]2C[C@@](C)(OC)[C@@H](O)[C@H](C)O2)C(C)[C@@H](O[C@@H]2O[C@H](C)C[C@H](N(C)C)[C@@H]2O)[C@](C)(OC)C[C@@H](C)C(=O)[C@H](C)[C@@H](O)[C@]1(C)O (stereo not given in full) | inactive | inactive |
